Source: PubChem (several laboratories)
Only some compounds are listed: those with a hit (about 1.7% of all), similar ones and a draw of the others.
RecA intein inh – Mtb RecA intein splicing inhibition | AID 2221 | 290,000 compounds, 0.75% hits | cell-free RecA intein splicing, fluorescence | inhibition, % (concentration not given with the values) | P9WHJ3; in the data active means inhibition above about 30%;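 further: 0% = vehicle wells and 100% = reference inhibitor control wells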
Target sequence (P9WHJ3 whole entry, looked up): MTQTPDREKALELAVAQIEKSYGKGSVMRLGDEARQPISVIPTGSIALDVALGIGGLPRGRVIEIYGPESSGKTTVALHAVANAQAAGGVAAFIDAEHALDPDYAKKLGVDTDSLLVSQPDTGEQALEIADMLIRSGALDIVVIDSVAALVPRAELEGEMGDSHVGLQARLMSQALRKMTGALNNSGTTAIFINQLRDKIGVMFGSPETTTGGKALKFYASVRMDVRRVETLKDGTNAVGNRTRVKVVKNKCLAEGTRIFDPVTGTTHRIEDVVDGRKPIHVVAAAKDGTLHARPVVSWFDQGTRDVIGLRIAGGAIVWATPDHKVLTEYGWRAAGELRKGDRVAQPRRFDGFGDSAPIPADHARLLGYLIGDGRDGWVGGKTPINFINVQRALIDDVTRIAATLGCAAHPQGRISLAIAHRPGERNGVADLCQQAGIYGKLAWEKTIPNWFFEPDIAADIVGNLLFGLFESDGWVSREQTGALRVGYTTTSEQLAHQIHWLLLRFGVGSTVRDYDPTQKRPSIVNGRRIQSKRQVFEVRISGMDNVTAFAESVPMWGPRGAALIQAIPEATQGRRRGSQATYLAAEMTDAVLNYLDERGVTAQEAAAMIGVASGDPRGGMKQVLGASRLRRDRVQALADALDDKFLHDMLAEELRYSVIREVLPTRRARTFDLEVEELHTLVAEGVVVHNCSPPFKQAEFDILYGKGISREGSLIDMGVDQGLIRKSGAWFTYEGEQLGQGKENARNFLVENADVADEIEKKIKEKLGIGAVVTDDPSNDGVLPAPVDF
CCHF vOTU inh – CCHFV vOTU protease inhibition; 370,000 compounds, 0.55% hits; AID 651958; Pep-AMC fluorescence; inhibition, % at 11.5 µM; in the data active means inhibition above about 30%; further: 0% = vehicle wells with enzyme and 100% = no enzyme wells
3CLpro inhibitor – SARS-CoV 3CLpro protease inhibition | inhibition, % at 6 µM | recombinant SARS-CoV 3CLpro, quenched FRET peptide cleavage | AID 1706 | P0C6X7 | 290,000 compounds, 0.14% hits; in the data active means inhibition above about 12%
PriA SSB inh – inhibitors of Klebsiella pneumoniae PriA binding to SSB C-terminal tail; AID 1272365; inhibition, % at 33 µM; AlphaScreen SSBct-PriA binding, biotinylated peptide; 430,000 compounds, 0.6% hits; in the data active means inhibition mostly above about 37%, no sharp cut-off; inactive means mostly below about 20%;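 further: plate controls were negative control peptide for no effect and reference peptide for full effect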
DUSP3 inh – inhibitors of human VHR1 phosphatase (DUSP3); P51452; AID 1654; recombinant VHR phosphatase, pNPP absorbance; inhibition, % at 13.3 µM; 290,000 compounds, 0.52% hits; in the data active means inhibition above about 50%
GFP chromophore – counter-screen GFP chromophore formation inhibition | shares compounds with RecA intein inh | AID 434968 | 2,100 compounds, 83% hits | EC50, µM | cell-free GFP chromophore formation, fluorescence; call rule not given here
An asterisk follows results filed as active; / = no result given.

SMILES	RecA intein inh	CCHF vOTU inh	3CLpro inhibitor	PriA SSB inh	DUSP3 inh	GFP chromophore
CC(=O)c1cccc(NC(=O)c2ccc(S(=O)(=O)N3CC(C)CC(C)C3)cc2)c1 (stereo not drawn)	/	/	/	-11.0	/	/
N#CC1=C(N)N(c2ccccc2)C(c2cccc([N+](=O)[O-])c2)C1(C#N)C#N (stereo not drawn)	39.0*	9.1	2.9	2.1	25.0	24*
O=C(CSc1n[nH]c(-c2ccccn2)n1)Nc1ccc(Cl)cc1Cl	/	/	/	23.3	/	/
CCN1CCN(Cc2ccc(NC(=O)c3cc(NC(=O)c4cc(-c5ccc(OC)cc5)n[nH]4)cc(OC)c3)cc2C(F)(F)F)CC1	18.7	-0.4	/	38.3	19.1	/
Cc1nc(NN=Cc2ccccn2)sc1C	/	/	/	10.7	/	/
CCC(C(=O)NCc1cc(C)nc(N2CCCC2)n1)c1ccccc1 (stereo not drawn)	/	/	/	-24.0	/	/
CC1=NN(C)C(=O)C1Cc1c(F)cccc1Cl (stereo not drawn)	79.7*	-3.9	/	10.1	/	16.8*
COc1ccc2c(c1)-c1nc(/N=C/c3c(O)ccc4ccccc34)sc1CC2	51.1*	-10.1	2.2	/	-12.9	>38
N#CC1=C(N)Oc2n[nH]c(-c3ccccc3)c2C1c1cccc(OC(=O)N2CCOCC2)c1 (stereo not drawn)	67.6*	1.1	4.6	-5.0	4.2	10.1*
Cc1cc(C2C(C#N)=C(N)Oc3n[nH]c(C)c32)c(C)s1 (stereo not drawn)	80.8*	0.0	-4.3	6.5	10.6	36.5*
Nc1ccc2nc(CCCCc3nc4ccccc4[nH]3)[nH]c2c1	35.8*	-7.5	0.1	9.6	51.5*	>38
CC(=O)Nc1ccc(NC(=O)CSc2ncc(C(=O)Nc3ccccc3)c(=O)n2C)cc1	31.4*	14.1	/	-8.4	/	0.115*
COc1ccc(NC(=O)Cn2c(-c3ccccn3)nc3ccccc32)c(OC)c1	/	/	/	-13.0	/	/
CCOc1ccc(NC(=O)NCCCn2ncccc2=O)cc1	/	/	/	4.0	/	/
Cc1[nH]nc2c1C1(CCC3(CC1)OCCO3)C(C#N)=C(N)O2	74.3*	-14.0	-2.9	-19.1	-4.7	>38
O=c1cc(O)c2ccc(O)cc2o1	-5.5	-2.7	11.6	-10.3	16.5	/
CC1=NN(c2ccc(S(=O)(=O)O)cc2Cl)C(=O)C1	82.2*	12.9	2.5	-12.1	15.8	29.7*
Cc1cc(N2CCC(C(=O)NC3CC3)CC2)nc(-c2ccccc2)n1	/	7.2	-6.9	-23.5	12.8	/
COc1ccc(C2C(C#N)=C(N)Oc3n[nH]c(C)c32)cc1Cn1nnc2ccccc21 (stereo not drawn)	60.5*	13.5	-1.0	9.6	5.0	13.4*
CCN(CC)c1ccc(N=Cc2ccc(N(CC)CC)cc2O)cc1	-2.0	24.3	0.4	19.7	-12.2	/
N#Cc1cccc(NC(=O)c2cccc3nc4ccccc4nc23)c1	/	/	/	-8.0	/	/
COc1ccc(NC(=O)CSc2ncc(S(=O)(=O)c3ccc(C)cc3C)c(=O)[nH]2)cc1Cl	/	/	/	-12.0	/	/
CC1=NNC(=O)/C1=C\c1cn(-c2ccccc2)nc1-c1ccc(F)cc1	65.6*	/	-3.9	-2.1	14.9	2.46*
CC(=O)N/N=C/c1c(C)[nH]n(-c2ccccc2)c1=O	/	26.4	-2.7	/	-16.0	/
O=C(Cc1cc(=O)[nH][nH]1)N/N=C/C=C/c1ccccc1	84.6*	-3.4	-3.4	/	43.7	18.3*
SMILES	RecA intein inh	CCHF vOTU inh	3CLpro inhibitor	PriA SSB inh	DUSP3 inh	GFP chromophore
COc1ccc(-c2n[nH]c(=S)n2N=C/C=C\c2ccccc2OC)cc1	/	/	/	-8.5	/	/
Cc1cc(N)n(-c2nc3c(cnn3-c3ccccc3)c(=O)[nH]2)n1	/	/	/	-1.0	/	/
CSc1nc(=S)n(-c2ccc([N+](=O)[O-])cc2)c(C)c1C(C)=O	34.8*	-8.2	3.5	-10.8	37.9	>38
C/C(=N\NC(=O)Cc1cc(=O)[nH][nH]1)c1cccc([N+](=O)[O-])c1	87.9*	-11.8	0.0	/	7.6	8.76*
O=C(O)CCC(=O)Nc1ccc(N=Nc2ccccc2)cc1	2.3	/	2.8	-0.8	22.3	/
Cc1ccc(C(c2cc(Cl)c3cccnc3c2O)N2CCN(C)CC2)cc1 (stereo not drawn)	74.7*	/	9.2	34.4	-17.3	8.65*
Cc1c(C)c([N+](=O)[O-])c(C)c(C)c1N	/	-9.2	/	-6.0	/	/
CCc1cccc(NC(=O)CSCc2cc(=O)[nH][nH]2)c1	81.4*	-1.1	2.1	17.8	-12.2	11.6*
C/C(CC(=O)Nc1ccccn1)=N\NC(=O)C(=O)Nc1ccccc1C	29.4	-7.0	2.9	/	6.2	/
COC(=O)c1ccc(C(=O)Nc2nc(-c3ccc4ccccc4c3)cs2)cc1	/	/	/	-7.0	/	/
CC(Oc1ccccc1)C(=O)NCC1CCN(c2cnccn2)CC1 (stereo not drawn)	/	/	/	-5.0	/	/
